High-throughput results as filed in PubChem BioAssay.
TGFb SMAD3 inh – qHTS for Inhibitors of TGF-b | Potency, µM (series often up to 46.1 µM), without a hit: top-dose activity, negative = inhibition, hits mostly inhibitors | HepG2 CAGA-GFP TGF-b/SMAD3 reporter, GFP fluorescence, 18 h; TGF-beta stimulated, 500 pg/mL final | actives 1.2% (n = 410,000); also: % is scaled to controls: 0 for no effect and ±100 for the full control effect; nearly all actives have a fitted effect of over 65% in size
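TGF-beta reporter screen: HEPG2 CAGA-GFP, 1% FBS, 500 pg/mL TGF-beta final, 18 h; per-cell GFP summed per well; curves fitted and categorized by class.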
HepG2 tox – qHTS for Inhibitors of TGF-b: Cytotox Counterscreen; HepG2 CAGA-GFP viability, ATP luminescence, 18 h; Potency, µM (doses to about 46.1 µM), for the others: at the highest dose activity change, negative = cytotoxicity, usual class: cytotoxic; actives 0.76% (n = 410,000); AID 588856, 2011
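HepG2 CAGA-GFP cells (1000/well, DMEM with 1% FBS) received compound, then TGF-beta at 500 pg/mL final, and were incubated 18 hours at 37 degrees C. Viability was read by CellTiter-Glo luminescence. Media-only wells were set as complete cell-killing and DMSO as no toxicity.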
ATXN2 expr inh – Primary qHTS for Inhibitors of ATXN expression; HEK-293 ATXN2-luciferase reporter, luminescence, 24 h; actives 0.72% (n = 360,000); Potency, µM (highest dose often 57 µM), for inactives: top-dose activity change, negative = inhibition, hits mostly inhibitors; also: % is scaled to controls: 0 for no effect and ±100 for the full control effect; nearly all actives have a fitted effect of over 55% in size
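ATXN2-luciferase reporter cells (luciferase flanked by upstream and downstream ATXN2 gene portions) were treated 24 h at 37 °C with compounds at up to 57 uM. SteadyGlo luminescence gave expression; GF-AFC fluorescence gave viability.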
HttQ103 aggreg – qHTS Multiplex Assay to Identify Dual Action Probes in a Cell Model of Huntington: Aggregate Formation (GFP). PC12 HttQ103-GFP aggregates, Acumen cytometry, 40 h. Potency, µM (series often up to 46.1 µM), for inactives: at the highest dose activity change, negative = inhibition, most hits filed as inhibitors. actives 1.1% (n = 220,000); also: % is scaled to controls: 0 for no effect and ±100 for the full control effect; nearly all actives have a fitted effect of over 60% in size
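Aggregate formation scored by laser-scanning cytometer (488 excitation, 500–530 emission) in lysed PC12 cells expressing Q103-GFP after 100 nM tebufenozide induction; library tested in dose series, with ATPLite reagent added in the multiplex.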
HTT ATP protect – qHTS Multiplex Assay to Identify Dual Action Probes in a Cell Model of Huntington: Cytoprotection (ATP). actives 0.14% (n = 230,000). Potency, µM (doses to about 56.4 µM), for inactives: cytoprotection (ATP increase), hits mostly activators. AID 1471, 2008. PC12 HTT-Q103 induced, cytoprotection, ATP luminescence, 40 h; also: % of control where 0% means no effect; nearly all actives have a fitted effect of over 45% in size
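PC12 cells stably carrying ecdysone-inducible Htt exon 1 (Q103)–GFP were induced with 100 nM tebufenozide (final) alongside library compounds in a dose series. Cytoprotection was scored as retained ATP by ATPlite luminescence.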
ATXN viability – Viability Counterscreen for Primary qHTS for Inhibitors of ATXN expression. Potency, µM (highest dose often 56.7 µM), hits mostly cytotoxic. S2 cells (HEK-293 line with an ATXN2-luciferase reporter) viability, CellTiter-Fluor protease fluorescence, 24 h. actives 0.49% (n = 400,000); also: nearly all actives have a fitted effect of over 40% in size
* hit, by the source's call; i = inactive; ? = inconclusive; . = not tested or not shown; ! = not active in a repeat; [ ] = remark or other dose. Hits are enriched below; roughly 2.8% of the tested compounds scored in any of these assays. Calls follow the shape of the dose curve; as a rule, active = well fitted curve in the direction sought with a large enough effect; inconclusive = small, poorly fitted or top-dose-only effect, or another doubt; inactive = no such curve, though single readings can be large; an effect the other way counts as inactive or inconclusive. Potency is read from the fitted curve at half-maximal effect.

SMILES	TGFb SMAD3 inh	HepG2 tox	ATXN2 expr inh	HttQ103 aggreg	HTT ATP protect	ATXN viability
Oc1ccc(Nc2nc(-c3ccc(Cl)cc3)nc3ccccc23)cc1	?	14.1µM*	.	.	.	.
COc1ccccc1CNc1nc(NC(C)C)nc2cc(-c3ccccc3)sc12	?	12.6µM*	20µM*	.	.	14.1µM*
CC(C)(C)c1ccc(C(=O)CC(Sc2ccc(Cl)cc2)C(=O)O)cc1 (stereo not drawn)	?	15.8µM*	?	-27.3%	.	.
NS(=O)(=O)c1ccc(N/N=C/c2cn(-c3ccccc3)nc2-c2ccccc2)c([N+](=O)[O-])c1	5.62µM*	6.31µM*	.	?	-70.9%[10 µM]	11.2µM*
O=C(OCn1ncc(Br)c(Br)c1=O)c1ccc(F)cc1	11.2µM*	10µM*	7.94µM*	3.98µM*	-98.0%[10 µM]	14.1µM*
Cc1nc(NC(=O)c2ccco2)sc1C(=O)O	0.6%	5.01µM*	-8.7%	.	.	i
CCc1ccc(C(c2ccccc2)c2c(C)[nH]c3ccccc23)s1 (stereo not drawn)	?	-96.0%	?	.	.	.
CN1CCN(c2cc(-c3cc(O)c4ncccc4c3)ccn2)CC1	?	-47.5%	10µM*	.	.	?
O=C(Nc1nnc(-c2ccc(F)cc2)o1)c1cccc([N+](=O)[O-])c1	-1.8%	0.3%	0.0%	5.62µM*	-83.4%	i
O=C(Nc1nc(-c2cccs2)cs1)c1ccc([N+](=O)[O-])o1	?	11.2µM*	-23.5%	.	.	?
COc1cccc(C(=O)N2CCc3c(C(=O)NC(C)c4ccco4)c(OC)cc(=O)n3CC2)c1OC (stereo not drawn)	.	.	.	.	.	i
COc1ccc2c(c1)O[C@@H](c1cccc(C(F)(F)F)c1)[C@H](OC(=O)N[C@H](C)C1CCCCC1)C2=O	.	.	.	.	-5.8%	.
CCOc1ccc(NC(=O)c2nc(S(=O)(=O)Cc3ccccc3F)ncc2Cl)cc1	3.16µM*	6.31µM*	.	.	.	.
NS(=O)(=O)c1ccc(N=Nc2c(O)ccc3ccccc23)cc1	?	-74.2%	-5.6%	33.9%	?	?
CCN(CCO)C(=O)c1cnn(-c2ncc3c(n2)-c2ccccc2CCC3)c1C1CC1	.	.	.	.	.	i
c1ccc(CNCCCNCCCCNCCCNCc2ccccc2)cc1	?	7.94µM*	28.2µM*	.	.	?
Cc1ccc(S(=O)(=O)N2CCCCC2)cc1NC(=O)Cn1ccsc1=N	8.9%	9.5%	-16.2%	6.9%	-5.0%	i
Cc1cc(Cl)nc2ccccc12	-0.4%	-18.9%	.	.	.	.
C/C(Cn1nnc([N+](=O)[O-])n1)=N\NC(=O)c1ccc(O)cc1	11.2µM*	-31.0%	.	-17.6%[9.22 µM]	0.4%[10 µM]	?
Cc1nnc(SCC(=O)Nc2nsc(-c3ccccc3)n2)s1	33.2%	1.4%	30.6%	12.6µM*	-2.7%[0.074 µM]	i
CCn1c(=O)c([N+](=O)[O-])c(NCCN(C)C)c2ccccc21	-2.5%	0.1%	4.3%	-14.7%[9.22 µM]	-26.8%[10 µM]	?
O=C(c1cccc2c1-c1ccccc1/C2=N/O)N1CCCCC1	0.8%	-20.3%	-14.5%	11.2µM*	6.1%	i
CCN(CC)C(=O)C1=C(C)N(Cc2ccc(C(C)(C)C)cc2)C(=O)C(CC(=O)NCC2CCCCC2)C1 (stereo not drawn)	?	-40.2%	?	.	.	28.2µM*
CC(C)(C)c1ccc(S(=O)(=O)N[C@H]2CC[C@@H](n3cc(C(=O)N4CCCC4)nn3)CC2)cc1	.	.	.	.	.	i
